Test results taken from PubChem BioAssay AID1159580 (chemical genetic matrix, 2015).
The campaign covered roughly 5,500 compounds. About 2,000 (36%) were called active. Roughly 18% stayed inconclusive and do not appear here. No stated cut-off is given here; in the data, active means normalized growth mostly below about 0.91 (no sharp cut-off); inconclusive means no clear call, values can overlap the other calls; inactive means mostly above about 0.92. The list shows a part of the results.

Test: chemical genetic growth profiling, strain panel (AID 1159580);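 further: tested at 20 µM; growth read once vehicle control cultures reached saturation at 30 °C; 1 = growth at the plate median or of vehicle wells; lower values mean less growth of the strain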
Conditions: S. cerevisiae deletion strains, growth OD

Measured: normalized growth

CC1(C)CCC[C@@]2(C)C1[C@@H](O)C[C@]1(C)C2CC[C@@H]2[C@@]3(C)CC[C@H](C(C)(C)O)[C@@H]3CC[C@@]21C (some centres not stated)
inactive: locus YAL013W, strain DEP1, hits give low values 0.998 | locus YBR021W, strain FUR4, hits give low values 1.07 | locus YBR229C, strain ROT2, hits give low values 1 | locus YCL029C, strain bik1, hits give low values 0.971 | locus YDL035C, strain GPR1, hits give low values 1.01 | locus YDL074C, strain BRE1, hits give low values 1.02 | locus YDL101C, strain DUN1, hits give low values 1 | locus YDL185W, strain tfp1, hits give low values 0.943 | locus YDL192W, strain arf1, hits give low values 0.993 | locus YDR101C, strain arx1, hits give low values 1.01 | locus YDR150W, strain NUM1, hits give low values 0.992 | locus YDR162C, strain NBP2, hits give low values 1.04 | locus YDR318W, strain mcm21, hits give low values 1 | locus YDR388W, hits give low values 0.986 | locus YDR502C, strain sam2, hits give low values 0.989 | locus YEL061C, strain CIN8, hits give low values 1 | locus YER110C, hits give low values 0.977 | locus YER155C, strain BEM2, hits give low values 1.01 | locus YER167W, strain BCK2, hits give low values 0.997 | locus YGL078C, strain dbp3, hits give low values 1 | locus YGL086W, strain mad1, hits give low values 1.05 | locus YGL248W, strain PDE1, hits give low values 1 | locus YGR135W, strain pre9, hits give low values 0.993 | locus YGR252W, strain gcn5, hits give low values 1.06 | locus YHR030C, strain SLT2, hits give low values 0.992 | locus YHR079C, strain IRE1 (second series), hits give low values 1.01 | locus YHR094C, strain hxt1, hits give low values 0.981 | locus YHR129C, strain ARP1, hits give low values 0.997 | locus YHR200W, strain rpn10, hits give low values 0.984 | locus YIL066C, strain RNR3, hits give low values 1.03 | locus YIL073C, strain SPO22, hits give low values 0.941 | locus YIL125W, strain kgd1, hits give low values 0.972 | locus YIR030C, strain dcg1, hits give low values 0.996 | locus YJL095W, strain BCK1, hits give low values 1.02 | locus YJL134W, strain LCB3, hits give low values 0.991 | locus YJL168C, strain set2, hits give low values 1.01 | locus YJL187C, strain SWE1 (second series), hits give low values 1 | locus YJR043C, strain POL32, hits give low values 1.03 | locus YKL009W, strain mrt4, hits give low values 1.05 | locus YKL068W, hits give low values 0.98 | locus YKL085W, strain MDH1 (second series), hits give low values 1.04 | locus YKL085W, strain MDH1, hits give low values 1.04 | locus YKL190W, strain CNB1, hits give low values 0.997 | locus YKR001C, strain vps1, hits give low values 1.03 | locus YLR039C, strain RIC1, hits give low values 1.05 | locus YLR058C, strain SHM2, hits give low values 0.996 | locus YLR102C, strain apc9, hits give low values 0.995 | locus YLR262C, strain YPT6, hits give low values 1.04 | locus YLR268W, strain sec22, hits give low values 0.986 | locus YLR330W, strain CHS5, hits give low values 0.983 | locus YLR342W, strain FKS1 (second series), hits give low values 1.01 | locus YLR371W, strain rom2, hits give low values 0.984 | locus YLR418C, strain cdc73, hits give low values 1.06 | locus YML016C, strain PPZ1, hits give low values 0.995 | locus YML032C, strain rad52, hits give low values 0.983 | locus YML124C, strain tub3, hits give low values 1.01 | locus YMR078C, strain ctf18, hits give low values 1.01 | locus YMR223W, strain ubp8, hits give low values 0.998 | locus YMR263W, strain SAP30, hits give low values 1 | locus YMR307W, strain GAS1, hits give low values 1.12 | locus YNL067W, strain RPL9B, hits give low values 1.02 | locus YNL153C, strain GIM3, hits give low values 1.02 | locus YNL233W, strain BNI4, hits give low values 1.03 | locus YNL250W, strain rad50, hits give low values 0.982 | locus YNL271C, strain bni1, hits give low values 0.997 | locus YNL298W, strain CLA4, hits give low values 0.975 | locus YNL307C, strain MCK1, hits give low values 0.996 | locus YNL322C, strain KRE1, hits give low values 1 | locus YNR052C, strain pop2, hits give low values 0.994 | locus YOL012C, strain htz1 1.13 | locus YOL147C, strain pex11, hits give low values 0.993 | locus YOR061W, strain CKA2, hits give low values 0.999 | locus YOR069W, strain VPS5, hits give low values 0.993 | locus YOR136W, strain idh2, hits give low values 0.988 | locus YOR144C, strain elg1, hits give low values 0.997 | locus YOR184W, strain ser1, hits give low values 1.01 | locus YOR316C, strain cot1, hits give low values 0.985 | locus YPR119W, strain clb2, hits give low values 1 | locus YPR141C, strain kar3, hits give low values 0.982 | locus YPR163C, strain tif3, hits give low values 0.99 | locus YPR167C, strain met16, hits give low values 0.989 | strain wtn01, hits give low values 0.986
